The results in this text go back to PubChem BioAssay (NCI).

The structures appear in SMILES notation. This is part of a sample that, as a whole, favours compounds with a hit. Of some 83,000 tested, about 20% had one in any assay.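 Method: cells in 96-well plates; compound added at one concentration; 48 h incubation; percent growth measured; values under 10 scored active.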 Unmarked numbers belong to inactive results. The source made the active and inactive calls.

Holding throughout (assay): NCI-60 one-dose screen, 48 h (100 = growth as untreated, 0 = no growth, -100 = all killed)
Holding throughout (conditions): 10 µM unless noted

Experiment [1] has as its system HCT-15 colon.
The test system of experiment [2] is HT29 colon.
In experiment [3] the test system is SNB-75 CNS.
Experiment [4] has as its system SNB-19 CNS.
Experiment [5] has as its system U251 CNS.
For experiment [6], the system named is PC-3 prostate.
In experiment [7] the test system is SK-MEL-5 melanoma.
Experiment [8] has as its system UACC-62 melanoma.
Experiment [9] relates to LOX IMVI melanoma.
Experiment [10] concerns SK-MEL-28 melanoma.
The subject of experiment [11] is SK-MEL-2 melanoma.
Experiment [12] deals with EKVX NSCLC.
In experiment [13] the test system is SN12C renal.
Experiment [14] has as its system UO-31 renal.
Experiment [15] concerns TK-10 renal.
Experiment [16] deals with ACHN renal.
Experiment [17] relates to CAKI-1 renal.
For experiment [18], the system named is A498 renal.
Experiment [19] relates to CCRF-CEM leukemia.
For experiment [20], the system named is MOLT-4 leukemia.

`Cc1nc([P+](c2ccccc2)(c2ccccc2)c2ccccc2)c(N2CCCCC2)o1`: the growth in experiment [1] is 103%; in experiment [2], 14.1%; in experiment [3], 37.9%; in experiment [4], 18.7%; in experiment [5], 16.6%; in experiment [6], 15.3%. The growth in experiment [7] was -32.3% (active); in experiment [8], 25.3%; in [9] it was 24.5%; in experiment [10] it was 34.3%; in experiment [11] it was 41.2%; in [12], 63.4%. Also, the growth in [13] was 35%; in [14], 97%; in [15], 53.6%; in experiment [16], 87.6%; in [17] it was 78%; in experiment [18], 34.6%. In addition, the growth is 21.2% in experiment [19] and 28.8% in [20].
For the compound `O=C(/C=C/c1cccc(Oc2ccccc2)c1)c1ccc(Nc2nc(Nc3ccc(F)cc3)nc(Nc3ccc(Cl)cc3)n2)cc1`, the growth in experiment [1] is 109%; in [2] it was 101%; in experiment [3] it was 92.5%; in experiment [4] it was 108%; in [5], 101%; in [6] it was 94%. The growth in [7] was 96.4%; in [8] it was 105%; in experiment [9], 108%; in experiment [10] it was 112%; in [11], 69.1%; in [12] it was 106%. The growth in [13] was 123%; in experiment [14] it was 91.8%; in experiment [15], 130%; in experiment [16] it was 98.6%; in experiment [17] it was 104%; in experiment [18] it was 113%. Also, the growth in [19] is 116%; in experiment [20], -35.6% (active).
For `O=C(Cc1ccc(/C=C/C(=O)c2ncc[nH]2)cc1)Nc1cc(F)c(F)c(F)c1`, the growth in experiment [1] was 11.9%; in experiment [2], 18.1%; in experiment [3], 44.8%; in experiment [4] it was 43.4%; in experiment [5], 8.91% (active); in experiment [6], 48.2%. Further, the growth is 97.7% in [7]; 74.5% in [8]; -3.1% (active) in [9]; 103% in experiment [10]; 114% in [11]; 92.7% in experiment [12]. Moreover, the growth is 56.2% in experiment [13]; 46.7% in experiment [14]; 87.5% in [15]; 93.2% in experiment [16]; 56.2% in [17]; 84.8% in [18]. For the same compound, the growth in [19] is 20.3%; in [20], 26.7%.
As for `CC(=O)c1sc(-c2ccc(F)cc2)cc1O`, the growth is 97.7% in experiment [1]; 105% in experiment [2]; 89% in [3]; 103% in experiment [4]; 100% in experiment [5]; 93.9% in experiment [6]. Further, the growth in [7] is 100%; in [8], 100%; in experiment [9], 97.4%; in experiment [10], 110%; in experiment [11] it was 107%; in experiment [12], 99.7%. Further, the growth was 109% in experiment [13]; 88.5% in experiment [14]; 95.1% in experiment [15]; 106% in experiment [16]; 93.3% in experiment [17]; 102% in experiment [18]. Moreover, the figures for the growth in [19] and in [20] were 97.6% and 93.4%, respectively.
In the case of `COc1ccc(C2[C@@H](Cl)C(=O)N2c2cc(OC)c(OC)c(OC)c2)cc1Cl` (stereo not given in full), the growth was 11% in experiment [1]; -3.88% (active) in experiment [2]; 75.7% in experiment [3]; 32.1% in experiment [4]; 5.8% (active) in experiment [5]; 25.1% in experiment [6]. Also, the growth in [7] is -23.8% (active); in experiment [8], 36.3%; in experiment [9], 20.9%; in [10], 69.6%; in experiment [11], 15%; in experiment [12] it was 35.4%. In addition, the growth was 29.1% in experiment [13]; 45.3% in experiment [14]; 63.9% in [15]; 33.6% in experiment [16]; 26.5% in experiment [17]; -6% (active) in [18]. The growth in [19] is 9.36% (active); in [20], 13.5%.
Take `C[N+]1=C(/C=C/c2ccccc2Cl)C(C)(C)c2ccccc21`: the growth in experiment [1] is 101%; in experiment [2], 91.4%; in [3] it was 95.5%; in [4] it was 107%; in [5], 84.2%; in experiment [6] it was 83.5%. For the same compound, the growth in [7] was 92.2%; in experiment [8], 91.9%; in [9], 85.5%; in [10], 103%; in experiment [11], 109%; in [12], 96.9%. Further, the growth in experiment [13] was 103%; in experiment [14], 71.5%; in [15], 114%; in experiment [16], 110%; in experiment [17], 89%; in [18] it was 87.1%. Moreover, the growth in [19] was 47.1%; in experiment [20], 70.3%.
With `COc1ccc(C2CC(n3ccnc3)c3cc(OC)c(OC)c(OC)c32)cc1O` (stereo not given), the growth was 59.9% in experiment [1]; 102% in experiment [2]; 90.2% in [3]; 93.7% in [4]; 80.4% in [5]; 60.7% in [6]. For the same compound, the growth was 53.1% in [7]; 65.5% in experiment [8]; 86.4% in experiment [9]; 78.3% in [10]; 89.6% in experiment [11]; 101% in experiment [12]. In addition, the growth in experiment [13] was 104%; in experiment [14], 79.9%; in experiment [15] it was 101%; in [16], 86.4%; in experiment [17] it was 74.5%; in [18], 88.3%. The growth in [19] is 90.9%; in [20], 90%.
